This is an account of results in PubChem BioAssay (NCATS).

Results filed as inconclusive are left out. Where a call stands in place of a potency, no number is given. Active and inactive are the calls of the source. Calls follow the shape of the dose curve; as a rule, active = well fitted inhibition curve with a large enough effect; inconclusive = small, poorly fitted or top-dose-only effect; inactive = no such curve, though single readings can be large or run the other way.
Potency is read from the fitted curve at half-maximal effect.

This assay concerns Zika virus NS2B-NS3 protease (unlinked complex). Nature of the assay: Primary screen GU Rhodamine qHTS for Zika virus inhibitors: Unlinked NS2B-NS3 protease assay (AID 1347159). Also: nearly all actives have a fitted effect of over 60% in size. Particulars: Recombinant ZIKV NS2B-NS3 protease, Rhodamine110 substrate fluorescence; series mostly up to 107 µM. In a few lines: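 Percent inhibition derives from the 15-min fluorescence change (ex 480, em 540 nm), normalized to no-enzyme and no-inhibitor wells. Reactions contained 25 nM NS2B-NS3 complex and 1.5 microM substrate in 10 mM Tris-HCl pH 8.0.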
`CCn1c(C(=O)N(C2CC2)C2CC2)cc2c3c(ncn3C)c(Nc3cc(C)n(C)n3)nc21`: the Potency entry was “inactive”. The value for `CNC(=O)c1ccc2cc(C3(O)CCn4cncc43)ccc2c1` (stereo not given) was “inactive”. To `O=c1[nH]cnc2c1ncn2[C@H]1CC[C@@H](CO)O1` belongs “inactive”. For the molecule `CN(C)Cc1ccc(-c2nc3cccc4c3n2CCNC4=O)cc1`, the Potency entry is “inactive”. The value for `COc1ccc(C2CC(c3ccccc3)=NN2c2ccc(S(N)(=O)=O)cc2)cc1` (stereo not given) was “inactive”; that for `O=C(O)c1cc(-c2ccccc2)nc2ccccc12` was “inactive”. Regarding `O=C(O)c1ccccc1C(=O)Nc1ccc(-c2ccccc2)cc1`, the Potency result was “inactive”. The value for `COCCOc1nc(-c2ccc(Cl)c(Cl)c2)n(-c2ccc(NC(=O)CCl)cc2)n1` was “inactive”; that for `NC(=O)c1cnc(-c2ccc(C3(N)CCC3)cc2)c(-c2ccccc2)c1` was “inactive”. As to `Cc1ccccc1C(C(=O)NC1CCCCC1)N(C(=O)Cn1ccnc1C)c1cccc(F)c1` (stereo not given), the Potency result was “inactive”. The value for `CC(=O)N(C)C1(c2ccccc2)CCN(CCC[C@]2(c3ccc(Cl)c(Cl)c3)CCCN(C(=O)c3ccccc3)C2)CC1` was “inactive”; that for `COc1cc(N2CCC(N3CCN(C)CC3)CC2)ccc1Nc1ncnc(Nc2ccccc2S(=O)(=O)C(C)C)n1` was “inactive”. To `COc1ccc2c(Oc3ccc(NC(=O)c4c(C)n(CC(C)(C)O)n(-c5ccccc5)c4=O)nc3)ccnc2c1` belongs “inactive”; to `CO[C@H]1C=CO[C@@]2(C)Oc3c(C)c(O)c4c(O)c(c5c(c4c3C2=O)NC2(CCN(CC(C)C)CC2)N=5)=NC(=O)C(C)=CC=C[C@H](C)[C@H](O)[C@@H](C)[C@@H](O)[C@@H](C)[C@H](OC(C)=O)[C@H]1C`, “inactive”; to `COc1ccc(C2Sc3ccccc3N(CCN(C)C)C(=O)C2OC(C)=O)cc1` (stereo not given), “inactive”. To `O=C(CCN1CCN(C(=O)OCc2cc(Cl)cc(Cl)c2)CC1)c1ccc2[nH]c(=O)oc2c1` belongs 44.7 µM (active); to `CC(C)(C)c1cc(C(=O)O)c(NC(=O)Nc2ccc3[nH]ncc3c2)s1`, 17.8 µM (active); to `COc1cc2nc(-c3ccc(N4CCN(C)CC4)cc3)nc(NCCN3CCOCC3)c2cc1OC`, “inactive”.

As for `CC(C)C(=O)Oc1ccc(CO)cc1[C@H](CCN(C(C)C)C(C)C)c1ccccc1`, the Potency result is “inactive”. To `Cc1cccc(Nc2nc(-c3ccncc3)cs2)c1` belongs “inactive”; to `O=C(Nc1cccc(Br)c1)c1cccc(S(=O)(=O)N2CCCCCC2)c1`, “inactive”; to `CCOc1ccc(Nc2nc(-c3c(C)nc4ccccn34)cs2)cc1`, “inactive”. `CN(C)C1CCN(C(=O)c2ccc(NC(=O)Nc3nc(N4CCOCC4)nc(N4CCOCC4)n3)cc2)CC1`: the Potency result is “inactive”. As for `COc1cc2ncnc(-n3nc(-c4ccccn4)nc3N)c2cc1OC`, the Potency result was “inactive”. The value for `O=C(NCc1ccccc1)c1csc(Nc2ccncn2)n1` was “inactive”.

Regarding `O=c1cc(CN2CCOCC2)occ1OCCCCCSc1ccnc2cc(C(F)(F)F)ccc12`, the Potency entry is “inactive”.

`C=C1C(=O)[C@@]23C(CC[C@@H]1[C@H]2O)[C@@]12CO[C@]3(O)[C@@H](O)[C@@H]1C(C)(C)CC[C@@H]2O` (stereo not given in full): the Potency entry is “inactive”. The value for `Cc1nc(N)sc1-c1ccnc(Nc2ccc(N3CCOCC3)cc2)n1` was “inactive”. As for `CS(=O)(=O)N(Cc1ccco1)CC(O)Cn1c2ccccc2c2ccccc21` (stereo not given), the Potency result was “inactive”. The value for `COc1cc2c(cc1OC)CN(CCc1ccc(NC(=O)c3cc(OC)c(OC)cc3NC(=O)c3cnc4ccccc4c3)cc1)CC2` was “inactive”.
